Shown are actives, neighbours in structure and some others; about 11% of the full set was active somewhere.
HP1b binding inh = inhibitors of HP1-beta chromodomain binding to methylated histone tails. AlphaScreen HP1-beta / biotin-H3K9me3 peptide binding. 390,000 tested, 0.56% active. AID 540317. Potency, µM (highest dose often 114 µM), inactives show at the highest dose activity change, negative = inhibition, usual class: inhibitors; also: potency is read from the fitted curve at half-maximal effect; nearly all actives have a fitted effect of over 70% in size
Target sequence (P83916 whole entry, looked up): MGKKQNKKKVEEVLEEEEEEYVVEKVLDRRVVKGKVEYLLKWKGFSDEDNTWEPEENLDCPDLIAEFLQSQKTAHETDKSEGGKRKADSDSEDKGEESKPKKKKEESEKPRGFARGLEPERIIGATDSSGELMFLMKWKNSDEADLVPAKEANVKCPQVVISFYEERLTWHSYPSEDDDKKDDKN
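HP1-beta protein (50 nM final) preincubated 30 min at room temperature with biotinylated H3(1-18)K9me3 peptide (50 nM) in PBS pH 7.4, 0.01% Tween-20, then compound added for 30 min. AlphaScreen streptavidin donor/nickel chelate acceptor beads (10 ug/mL final), 30 min dark, luminescence read.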
L3MBTL1 block = L3MBTL1 (human) inhibition | 230,000 tested, 0.66% active | Potency, µM (doses to about 57.1 µM), for the others: top-dose activity, negative = inhibition, most hits filed as inhibitors | AlphaScreen L3MBTL1–H3K9me1 peptide binding; also: potency is read from the fitted curve at half-maximal effect; % is scaled to controls: 0 for no effect and ±100 for the full control effect; nearly all actives have a fitted effect of over 60% in size
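L3MBTL1 50 nM + b-AHA-H3(1-15)K9me1 75 nM, 30 min RT; compound added, 30 min RT; streptavidin donor/Ni-chelate acceptor beads 10 ug/mL each final, 30 min RT dark; AlphaScreen read.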
PI5P4Ka inh = blocks human PI5P4K alpha kinase activity. P48426. max response, %. 330,000 tested, 1.2% active. PI5P4Kalpha enzyme, ADP-Glo luminescence, 60 min; stronger effect = lower value; active = max response of -50% or lower; inconclusive = between -30% and -50%; inactive = -30% or higher; also: value at the top dose of about 77 µM; % is scaled to controls: 0 for no effect and ±100 for the full control effect
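Enzyme plus substrate dispensed, test compounds pinned in, then ATP (5 microM final) added. After 60 min at RT, ADP-Glo reagent 1 for 45 min and reagent 2 for 30 min preceded luminescence imaging.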
BAZ2B block = inhibitors of human BAZ2B bromodomain; Potency, µM (top dose mostly 114 µM), for the others: top-dose activity change, negative = inhibition, actives largely listed as inhibitors; 360,000 tested, 4.4% active; Q9UIF8; AID 504333; AlphaScreen BAZ2B-H3K14Ac peptide displacement; also: potency is read from the fitted curve at half-maximal effect; % is scaled to controls: 0 for no effect and ±100 for the full control effect; nearly all actives have a fitted effect of over 60% in size
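Complex of BAZ2B and biotin-H3K14Ac (50 nM apiece) forms over 30 min at RT, then faces library compounds up to 110 uM for another 30 min; AlphaScreen beads added, 20 min dark incubation, luminescence read.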
G9a block = inhibitors of human histone lysine methyltransferase G9a. G9a H3K9 monomethylation, AlphaScreen, 2 h. Q96KQ7. 350,000 tested, 8.8% active. Potency, µM (top dose mostly 102 µM), inactives show at the top dose activity, negative = inhibition, most hits filed as inhibitors; also: potency is read from the fitted curve at half-maximal effect; % is scaled to controls: 0 for no effect and ±100 for the full control effect; nearly all actives have a fitted effect of over 75% in size
Target sequence (Q96KQ7 913-1193 limits assumed): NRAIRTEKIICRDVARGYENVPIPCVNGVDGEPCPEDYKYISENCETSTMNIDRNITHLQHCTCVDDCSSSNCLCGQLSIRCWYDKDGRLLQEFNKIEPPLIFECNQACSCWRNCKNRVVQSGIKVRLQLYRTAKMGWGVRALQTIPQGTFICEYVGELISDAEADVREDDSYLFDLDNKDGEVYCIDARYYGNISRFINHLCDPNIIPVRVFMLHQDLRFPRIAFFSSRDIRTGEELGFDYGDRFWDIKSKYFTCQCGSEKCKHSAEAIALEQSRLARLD
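Readings reflect AlphaScreen signal from monomethyl-H3K9 antibody detection. HMT at 20 nM; substrate b-H3K9 500 nM; cofactor SAM 20 uM; 2 h RT reaction; compounds tested as titrations in qHTS with 15 min preincubation.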
JMJD2A Tudor = JMJD2A Tudor domain (human) inhibition; O75164; AlphaScreen JMJD2A-Tudor / H3K4me3 peptide binding; Potency, µM (doses to about 114 µM), without a hit: at the highest dose activity change, negative = inhibition, most hits filed as inhibitors; 390,000 tested, 4.4% active; also: potency is read from the fitted curve at half-maximal effect; % is scaled to controls: 0 for no effect and ±100 for the full control effect; nearly all actives have a fitted effect of over 50% in size
The depositor's hits bear a star; ? = inconclusive; . = no result given; [ ] = another dose, or the depositor's remark. Unless noted, calls follow the shape of the dose curve; as a rule, active = well fitted inhibition curve with a large enough effect; inconclusive = small, poorly fitted or top-dose-only effect; inactive = no such curve, though single readings can be large or run the other way.

SMILES | HP1b binding inh | L3MBTL1 block | PI5P4Ka inh | BAZ2B block | G9a block | JMJD2A Tudor
COc1cccc2cc(C(=O)N3CCC(C)CC3)c(=O)oc12 | 48% | 2% | -2 | -5% | 50µM* | -9%
CC(N)CCCC(C)(C)O (configuration not stated) | . | . | . | . | -38%[2.33 µM] | .
CCNc1nc(NCC)n2c(SCC(=O)Nc3ccccc3F)nnc2n1 | -14% | -8% | -2 | 8% | -13%[0.501 µM] | -11%
COC(=O)Cn1c(=O)c2cccn2c2ccc(F)cc21 | 48% | . | . | 6% | 6%[59 µM] | 4%
CCOC(=O)C1=C(CN2CCN(c3ccc(OC)cc3)CC2)NC(=O)NC1c1ccc(OC)cc1 (configuration not stated) | -38% | . | . | 40µM* | 11µM* | 56µM*
Cc1cc(C(F)(F)F)nc(SCC(=O)NC2=NC(=O)C(C)S2)n1 (configuration not stated) | 4% | 5% | . | 5% | ? | -25%
O=C(O)CCc1nnc2cnc3ccccc3n12 | 39% | . | . | -11% | -20%[59 µM] | -8%
Clc1ccc(-c2nc3cnccn3c2Nc2ccc3c(c2)OCO3)cc1 | ? | -29% | -9 | 45µM* | 16µM* | 50µM*
CCCCCCc1c(O)c2ccccc2[nH]c1=O | 9% | -7% | . | -3% | -3%[59 µM] | -21%
Cn1c(=O)c2sccc2n(CC(=O)NCCC2=CCCCC2)c1=O | 31% | . | -2 | -18% | 11% | -5%
CCn1c(C2CCN(S(=O)(=O)c3ccc(OC)cc3)CC2)n[nH]c1=S | 8% | . | 0 | -19% | 14µM* | 6.3µM*
N#Cc1cc(Sc2ccccn2)c([N+](=O)[O-])cc1C#N | 24% | . | -86* | -3% | 9% | -4%
Cc1nc(SC(C)C(=O)Nc2ccccc2Cl)cc(-c2ccccc2)n1 (configuration not stated) | 140% | . | . | 48% | 38%[59 µM] | 61%
CCOc1ccc(Cl)cc1CNCCCSc1nnnn1C | 48% | . | . | -2% | 2%[59 µM] | 0%
C#CCOCCOCCOCCNc1nc(N2CCN(C(=O)[C@H](CCCCN)n3cc(CN)nn3)CC2)nc(N2CCN(C(=O)[C@H](CCCCN)n3cc([C@@H](N)CC(N)=O)nn3)CC2)n1 | 13% | . | -11 | . | . | 35µM*
Cn1c(CCNC(=O)OC(C)(C)C)n[nH]c1=S | 56% | 4% | 6 | -15% | ? | 40µM*
Cc1ccc([N+](=O)[O-])c(C)[n+]1C | ? | ? | 2 | ? | 3.5µM* | 14µM*
O=C(Nc1cccc(F)c1)N1CCCC2(CCN(C(=O)c3cnccn3)CC2)C1 | . | . | . | . | 4%[12.7 µM] | .
Cc1nc2cc(NC(=O)Nc3ccc(N4CCOCC4)cc3)ccc2n1C | 18% | 30%[11.4 µM] | . | -22% | 8.9µM* | -19%
O=S(=O)(c1ccc2nc(COc3ccccc3)[nH]c2c1)N1CCOCC1 | 47% | 1% | . | ? | 50µM* | -23%
Cc1c(Cl)cccc1NC(=O)Cn1c(CCC(=O)O)ccc1-c1cccs1 | 8% | . | . | -23% | -32%[59 µM] | -19%
CN(C)c1ccc(CNC(=O)C2CCN(Cc3cc4ccccc4n3Cc3ccccc3)CC2)cc1 | -22% | . | . | 3.5µM* | 11µM* | 11µM*
COc1ccc(-n2ncc(C(=O)NCCCN3CCCCC3)c2C2CCN(C(=O)OC(C)(C)C)CC2)cc1 | 25% | . | . | 7%[57.1 µM] | -9%[59 µM] | -1%
Cc1ccc(S(=O)(=O)N2CCN(Cc3ccccc3Cl)CC2)cc1 | ? | . | . | 45µM* | 1.3µM* | 5µM*
C=CCSC1=C(C#N)C(c2ccccc2)CC(=O)N1 (configuration not stated) | 25% | 11% | -12 | 6% | 50µM* | -24%
SMILES | HP1b binding inh | L3MBTL1 block | PI5P4Ka inh | BAZ2B block | G9a block | JMJD2A Tudor
Cc1ccc(C(=O)CSc2nnc(-c3cccnc3)n2N)cc1 | 13% | -2% | . | -6% | 32µM* | 50µM*
C=C1c2ccccc2NC(=O)N1c1ccc(OC)cc1 | 17% | -4% | 1 | 0% | 20µM* | -21%
COC(=O)CSc1nc2cc(OC)ccc2n1C | 24% | 3% | 6 | -26% | 71µM* | -9%
CCOc1cc2[nH]c(=O)n(Cc3ccc(C(=O)N4CCN(c5cccc(Cl)c5)CC4)cc3)c(=O)c2cc1OCC | 12% | . | . | -11% | 12%[59 µM] | -21%
CCOC(=O)c1c[nH]c2cc(OCC(C)C)c(OCC(C)C)cc2c1=O | . | . | . | . | -21%[12.7 µM] | .
O=C(Cn1ncc2c3ccccc3n(Cc3cccc(Cl)c3)c2c1=O)NC1CCCCCC1 | 22% | . | . | ? | 3%[59 µM] | ?
CCOc1cccc(OCCCNCCCOC)c1 | ? | 2% | -9 | 40µM* | ? | 2.8µM*
CN(C(=O)CSc1nnc(-c2ccccc2F)o1)C1CCCCC1 | 53% | . | . | -15% | -2%[59 µM] | -5%
O=c1[nH]c2ccccc2nc1Cc1ccc([N+](=O)[O-])cc1 | 29% | . | 3 | -1% | 50µM* | -4%
CC(C)=CCC/C(C)=C/C(N)=O | 17%[57 µM] | 5% | 4 | -37% | 18% | -8%
Cc1csc(SCc2ccc(C(=O)O)cc2)n1 | 24% | . | 1 | -34% | 45µM* | 5%
COc1ccc(CN2CCCC(C(=O)N3CCCCC3)C2)c(OC)c1 (configuration not stated) | -13% | -4% | -9 | -27% | . | ?
O=C(O)c1ccc2c(c1)C(=O)N([C@H](Cc1c3ccccc3cc3ccccc13)C(=O)O)C2=O | . | -1% | . | -8% | 12%[12.7 µM] | ?
CCOc1ccccc1NC1=NCC(=O)N1Cc1ccc(F)cc1 | 13% | 9% | . | ? | 50µM* | -15%
CCC(C)NC(=O)c1c(C)oc2nc(C)nc(N3CCOCC3)c12 (configuration not stated) | 37% | . | . | 10%[57.1 µM] | -14%[59 µM] | 5%
Cc1cccc(CNc2ncncc2-c2ccccc2C)c1 | . | . | . | . | -9%[0.501 µM] | .

Assay outcomes: PubChem, National Center for Advancing Translational Sciences (NCATS)
